Experimental data published in PubChem BioAssay (Tox21).
Results filed as inconclusive are left out. Where a call stands in place of a potency, no number is given. Active and inactive are the calls of the source. Calls come from the whole dose curve; as a rule, active = well fitted cell-killing curve with a large enough effect in the repeat runs; inconclusive = weak or mixed curves, or effect the other way; inactive = no such curve, though single readings can be large or run the other way.

Test: qHTS assay to identify small molecule antagonists of the progesterone receptor (PR) signaling pathway - cell viability counter screen (AID 1346798); note: nearly all actives have a fitted effect of over 50% in size
Conditions: PR-UAS-bla HEK293T viability, CellTiter-Glo luminescence, 16 h; series mostly up to 92.4 µM
Description: National Center for Advancing Translational Sciences [NCATS]
NIH Chemical Genomics Center [NCGC]
U.S. Environmental Protection Agency [EPA]
National Institutes of Environmental Health Sciences [NIEHS]
National Toxicology Program [NTP]
U.S. Food and Drug Administration [FDA]
Progesterone receptor (PR), a nuclear hormone receptor, plays an important role in development, metabolic homeostasis and reproduction. It is activated by the steroid hormone progesterone. Endocrine disrupting chemicals (EDCs) and their interactions with steroid hormone receptors like PR causes disruption of normal endocrine function. To identify the compounds that inhibit PR signaling, a PR-UAS-bla GripTite cell line i.e. PR-UAS-bla HEK293T (Invitrogen, Carlsbad, CA, USA) containing a beta-lactamase reporter gene under the control of an UAS response element was used to screen Tox21 10K compound library. The cytotoxicity of the Tox21 compound library against the PR-bla cell line was tested in parallel by measuring the cell viability using CellTiter-Glo assay in the same wells.
Tox21 Assay Protocol Summary:
PR-UAS-bla HEK293T cells were dispensed at 3,000 cells/4 uL of assay medium containing 2% charcoal stripped FBS per well into black wall/clear-bottom 1536-well plates using a Multidrop Combi (ThermoFisher Scientific, Waltham, MA) dispenser. After the assay plates were incubated at a 37C and 5% CO2 for 4 hr, 23 nL of compounds dissolved in DMSO, positive controls or DMSO only was transferred to the assay plate by a Pintool station (Kalypsys, San Diego, CA), followed by addition of 1 uL of R5020 in assay medium using a Flying Reagent Dispenser (FRD, Aurora Discovery, San Diego, CA). The plates were incubated at 37C and 5% CO2 for 16 hr. Then 1 uL of LiveBLAzer B/G FRET substrate was added using a Flying Reagent Dispenser, the plates were incubated at room temperature for 2 hours, and fluorescence intensity was measured by an Envision plate reader (PerkinElmer, Shelton, CT). For cell viability readout that measures cytotoxicity, 4 uL/well of CellTiter-Glo reagent was added into the assay plates using a FRD. After 30 min incubation at room temperature, the luminescence intensity in the plates was measured using a ViewLux (PerkinElmer) plate reader.

Row | SMILES | Potency
1 | Cc1ccc(N)c(S(=O)(=O)O)c1 | inactive
2 | CCC(=O)O | inactive
3 | CCCCCC/C=C/CCCCCCCC(=O)O | inactive
4 | NC(=O)NNc1ccccc1 | inactive
5 | CCOC(=O)C1OC1c1ccccc1 (stereo not given) | inactive
6 | CC(C)Cc1ccccc1 | inactive
7 | CN(C)c1ccc(C(=N)c2ccc(N(C)C)cc2)cc1 | inactive
8 | O=c1c(-c2ccc(O)cc2)coc2cc(O)ccc12 | inactive
9 | NCCc1ccc(O)c(O)c1 | inactive
10 | CC1CC(OC(=O)c2ccccc2O)CC(C)(C)C1 (stereo not given) | inactive
11 | CC[Si](OC(C)=O)(OC(C)=O)OC(C)=O | inactive
12 | O=C(O)c1ccc([N+](=O)[O-])cc1 | inactive
13 | CC1(C)CC(N=C=O)CC(C)(CN=C=O)C1 (stereo not given) | inactive
14 | CCOC(=O)[C@H](CCc1ccccc1)N[C@@H](C)C(=O)N1Cc2ccccc2C[C@H]1C(=O)O | inactive
15 | CC1=CC[C@H]2C[C@@H]1C2(C)C | inactive
16 | OC[C@@H](O)[C@H](O)[C@H](O)[C@@H](O)CO | inactive
17 | COCC(=O)O | inactive
18 | O=[N+]([O-])C(CO)(CO)CO | inactive
19 | CCOC(=O)/C=C\C(=O)OCC | inactive
20 | C=C(C)C(=O)OCCCCCCCCCCCC | inactive

Row | SMILES | Potency
21 | Oc1c(Cl)cc(Cl)c(Cl)c1Cl | inactive
22 | CC1Cc2ccccc2N1NC(=O)c1ccc(Cl)c(S(N)(=O)=O)c1 (stereo not given) | inactive
23 | C/C=C(C)/C=C/C=C(C)C | inactive
24 | CC1=C(CC(=O)O)c2cc(F)ccc2/C1=C\c1ccc(S(C)=O)cc1 (stereo not given) | inactive
25 | CCCCC(CC)COC(=O)/C=C\C(=O)OCC(CC)CCCC (stereo not given) | inactive
26 | CCCCCCCCCC(=O)O | inactive
27 | O=C1N=C(O)CN1/N=C/c1ccc(-c2ccc([N+](=O)[O-])cc2)o1 | inactive
28 | OCC1CCCO1 (stereo not given) | inactive
29 | CCCCCCCCC | inactive
30 | CS(=O)(=O)Nc1ccc([N+](=O)[O-])cc1Oc1ccccc1 | inactive
31 | CCCCCCCCCCC=CC1CC(=O)OC1=O (stereo not given) | inactive
32 | CC(=O)CCc1ccccc1 | inactive
33 | Clc1cc(Cl)c(Cl)cc1Cl | inactive
34 | OC1CCCC1 | inactive
35 | C=C(C)C(=O)OCCCCCC | inactive
36 | O=S(=O)(O)CCS | inactive
37 | NC(=O)/N=N/C(N)=O | inactive
38 | NS(=O)(=O)c1cc2c(cc1Cl)NC=NS2(=O)=O | inactive
39 | Nc1cc(-c2ccncc2)c[nH]c1=O | inactive
40 | CS(=O)(=O)c1ccc([C@@H](O)[C@@H](CO)NC(=O)C(Cl)Cl)cc1 | inactive
